Where a name gives a salt, the structure may show the parent alone. ± gives the uncertainty stated by the source.
Test system: NCC-MFS5-C1
Assay: cell viability relative to DMSO control; higher = less growth inhibition
Conditions: 10 µM; treatment time: 3 days
Protocol: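 NCC-MFS5-C1 myxofibrosarcoma cells (1x10^4 per well, 384-well) were treated on day 2 with 10 µM of each drug. On day 5, viability was read by CCK-8 absorbance at 450 nm and normalised to the DMSO control (%), n = 2.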

| SMILES | cell viability [%] |
| --- | --- |
| COc1cc2nccc(Oc3ccc(NC(=O)C4(C(=O)Nc5ccc(F)cc5)CC4)cc3)c2cc1OC [Cabozantinib malate (XL184)] | 67.2 ± 21 |
| CCC[C@@H]1C[C@@H](C(=O)N[C@@H]([C@H]2O[C@H](SC)[C@H](O)[C@@H](O)[C@H]2O)[C@@H](C)O)N(C)C1 [Lincomycin HCl] | 80.5 ± 9.3 |
| CO[C@H]1C[C@@H]2CC[C@@H](C)[C@@](O)(O2)C(=O)C(=O)N2CCCC[C@H]2C(=O)O[C@H]([C@H](C)C[C@@H]2CC[C@@H](OCCO)[C@H](OC)C2)CC(=O)[C@H](C)/C=C(\C)[C@@H](O)[C@@H](OC)C(=O)[C@H](C)C[C@H](C)/C=C/C=C/C=C/1C [Everolimus (RAD001)] | 64.9 ± 4.7 |
| CNNCc1ccc(C(=O)NC(C)C)cc1 [Procarbazine HCl] | 94.3 ± 7.5 |
| Nc1nc(CC(=O)Nc2ccc(CCNC[C@H](O)c3ccccc3)cc2)cs1 [Mirabegron] | 82.5 ± 4.6 |
| Nc1ccn([C@@H]2O[C@H](CO)[C@@H](O)C2(F)F)c(=O)n1 [Gemcitabine HCl] | 79.5 ± 5 |
| C#Cc1cccc(Nc2ncnc3cc(OCCOC)c(OCCO)cc23)c1 | 92.2 ± 1.8 |
| CCCCCOC(=O)Nc1nc(=O)n([C@@H]2O[C@H](C)[C@@H](O)[C@H]2O)cc1F [Capecitabine] | 72.9 ± 5.9 |
| COc1nc(N)nc2c1ncn2[C@@H]1O[C@H](CO)[C@@H](O)[C@@H]1O [Nelarabine] | 102 ± 3.3 |
| CC1(COc2ccc3c(c2)ncn3-c2ccc3cccc(N4CCC(N)CC4)c3n2)COC1 | 26.1 ± 3.3 |
| CC(=O)O[C@H]1C(=O)[C@@]2(C)[C@H]([C@H](OC(=O)c3ccccc3)[C@]3(O)C[C@H](OC(=O)[C@H](O)[C@@H](NC(=O)c4ccccc4)c4ccccc4)C(C)=C1C3(C)C)[C@]1(OC(C)=O)CO[C@@H]1C[C@@H]2O [Paclitaxel] | 53.9 ± 3.3 |
| NC(=O)NO [Hydroxyurea] | 71.3 ± 11 |
| CCN1CCN(Cc2ccc(Nc3ncc(F)c(-c4cc(F)c5nc(C)n(C(C)C)c5c4)n3)nc2)CC1 [Abemaciclib] | 76.5 ± 6.7 |
| COc1cc([C@@H]2c3cc4c(cc3[C@@H](O[C@@H]3O[C@@H]5CO[C@@H](c6cccs6)O[C@H]5[C@H](O)[C@H]3O)[C@H]3COC(=O)[C@H]23)OCO4)cc(OC)c1O [Teniposide] | 76.7 ± 4.4 |
| CC(C)(C#N)c1cc(Cn2cncn2)cc(C(C)(C)C#N)c1 [Anastrozole] | 83.5 ± 5.1 |
| C/C=C1\NC(=O)[C@H]2CSSCC/C=C/[C@H](CC(=O)N[C@H](C(C)C)C(=O)N2)OC(=O)[C@H](C(C)C)NC1=O [Romidepsin (FK228, Depsipeptide)] | -1.35 ± 0.8 |
| COc1cc(Nc2ncc(F)c(Nc3ccc4c(n3)N(COP(=O)(O)O)C(=O)C(C)(C)O4)n2)cc(OC)c1OC [Fostamatinib (R788)] | 29.5 ± 0.8 |
| Cc1ccc(NC(=O)c2ccc(CN3CCN(C)CC3)cc2)cc1Nc1nccc(-c2cccnc2)n1 [Imatinib (STI571)] | 72.9 ± 3.3 |
| C=CC(=O)N1CCC(Oc2cc3c(Nc4ccc(Cl)c(Cl)c4F)ncnc3cc2OC)CC1 [Poziotinib (HM781-36B)] | 68.6 ± 1 |
| C[C@@H]1CCN(C(=O)CC#N)C[C@@H]1N(C)c1ncnc2[nH]ccc12 | 79.5 ± 2.5 |

| SMILES | cell viability [%] |
| --- | --- |
| O=C(c1cc(Cc2n[nH]c(=O)c3ccccc23)ccc1F)N1CCN(C(=O)C2CC2)CC1 | 78 ± 9.1 |
| Clc1ccc(Nc2nnc(Cc3ccncc3)c3ccccc23)cc1 [Vatalanib (PTK787) 2HCl] | 59.1 ± 0.89 |
| Cc1ccc(F)c(NC(=O)Nc2ccc(-c3cccc4[nH]nc(N)c34)cc2)c1 [Linifanib (ABT-869)] | 46.3 ± 12 |
| O=S(=O)(O)CCS [Mesna] | 76.99 ± 0.32 |
| N#CC[C@H](C1CCCC1)n1cc(-c2ncnc3[nH]ccc23)cn1 | 66.2 ± 4.7 |
| Cc1nc(Nc2ncc(C(=O)Nc3c(C)cccc3Cl)s2)cc(N2CCN(CCO)CC2)n1 [Dasatinib Monohydrate] | 60.9 ± 3.2 |
| CCS(=O)(=O)N1CCN(c2ccc(Nc3ncc(C(N)=O)c(NC4CC4)n3)cc2)CC1 | 61.5 ± 1.8 |
| CCN(CC)CCNC(=O)c1c(C)[nH]c(/C=C2\C(=O)Nc3ccc(F)cc32)c1C [Sunitinib Malate] | 7.73 ± 5.5 |
| O=C1CCC(N2C(=O)c3ccccc3C2=O)C(=O)N1 (stereo not given) [Thalidomide] | 84.4 ± 8.3 |
| C=CC(=O)Nc1cc(Nc2nccc(-c3cn(C)c4ccccc34)n2)c(OC)cc1N(C)CCN(C)C [Osimertinib (AZD9291)] | 2.66 ± 0.22 |
| COc1cc2nccc(Oc3ccc(NC(=O)NC4CC4)c(Cl)c3)c2cc1C(N)=O [Lenvatinib (E7080)] | 75.4 ± 0.93 |
| CO[C@H]1C[C@@H]2CC[C@@H](C)[C@@](O)(O2)C(=O)C(=O)N2CCCC[C@H]2C(=O)O[C@H]([C@H](C)C[C@@H]2CC[C@@H](OC(=O)C(C)(CO)CO)[C@H](OC)C2)CC(=O)[C@H](C)/C=C(\C)[C@@H](O)[C@@H](OC)C(=O)[C@H](C)C[C@H](C)/C=C/C=C/C=C/1C | 52.2 ± 7.9 |
| Nc1nc2n[nH]nc2c(=O)[nH]1 [Azaguanine-8] | 85.2 ± 7 |
| CC(=O)OCC(CCn1cnc2cnc(N)nc21)COC(C)=O [Famciclovir] | 80.4 ± 5.5 |
| Cc1ccc(NC(=O)c2ccc(CN3CCN(C)CC3)cc2)cc1Nc1nccc(-c2cccnc2)n1 [Imatinib Mesylate (STI571)] | 69.6 ± 1.4 |
| CCN(CC)CCNC(=O)c1c(C)[nH]c(/C=C2\C(=O)Nc3ccc(F)cc32)c1C [Sunitinib] | 67.9 ± 9.6 |
| O=C(O)CCCN1CCC(O[C@@H](c2ccc(Cl)cc2)c2ccccn2)CC1 [Bepotastine Besilate] | 78.7 ± 2.6 |
| C[C@]12CC[C@@H]3c4ccc(O)cc4C[C@@H](CCCCCCCCC[S+]([O-])CCCC(F)(F)C(F)(F)F)[C@H]3[C@@H]1CC[C@@H]2O (stereo not given in full) [Fulvestrant] | 74.38 ± 0.27 |
| CC[C@]1(O)C[C@@H]2CN(CCc3c([nH]c4ccccc34)[C@@](C(=O)OC)(c3cc4c(cc3OC)N(C)[C@H]3[C@@](O)(C(=O)OC)[C@H](OC(C)=O)[C@]5(CC)C=CCN6CC[C@]43[C@@H]65)C2)C1 [Vinblastine sulfate] | 35.1 ± 2.5 |
| C=CC(=O)Nc1cc2c(Nc3ccc(F)c(Cl)c3)ncnc2cc1OCCCN1CCOCC1 [Canertinib(CI-1033)] | 84.2 ± 5 |
